Common to all, as to experiment: cell viability relative to vehicle control; higher = less cytotoxic
Common to all, as to conditions: 10 µM

For one experiment, the system named is K562. The method in brief:
(§1)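 CRISPR-edited mutant clones and isogenic wild-type clones from four leukaemia lines were screened against Selleck bioactive, kinase and epigenetic probe libraries, with identity-inconsistent compounds excluded. Each compound was acoustically dispensed at a single 10 µM dose into 384-well plates holding 2000 cells in 50 µL medium per well. After 48 h the supernatant was removed and CellTiter-Glo luminescence was read. Viability was expressed as percent of the on-plate vehicle control and analysed in Genedata Screener.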

Another experiment relates to MARIMO. The method in brief:
as §1

The subject of another experiment is MOLM14. The method in brief:
as §1

Another experiment has as its system OCI-AML2. The procedure, abridged: as §1

Several values for one entry are separate records, joined by “and”; a condition that tells them apart may be missing. Equal entries are not always repeated. Structures can show the parent of a compound that is named as a salt.

Consider `CCCCCc1cc(O)cc(O)c1` [Olivetol], for which the cell viability with K562 (SRSF2 genotype: SRSF2 P95H/wt) was 102% and 99.9%; with K562 (SRSF2 genotype: SRSF2 wt/wt) it was 110%; in the experiment with MARIMO (SRSF2 genotype: SRSF2 P95H/wt) it was 87.2%; in the experiment on MARIMO (SRSF2 genotype: SRSF2 wt/wt), 96.8%; with MOLM14 (SRSF2 genotype: SRSF2 P95H/wt), 101%; in the experiment on MOLM14 (SRSF2 genotype: SRSF2 wt/wt) it was 107%. For the same molecule, the cell viability in the experiment with OCI-AML2 (SRSF2 genotype: P95H/wt) worked out at 111%; in the experiment on OCI-AML2 (SRSF2 genotype: wt/wt), 112%.

Consider `CN1[C@@H]2CC[C@H]1C[C@@H](OC(=O)C(CO)c1ccccc1)C2` (stereo not given in full) [Atropine sulfate monohydrate], for which the cell viability is 93.4% and 94.7% in the experiment with K562 (SRSF2 genotype: SRSF2 P95H/wt); 100% with K562 (SRSF2 genotype: SRSF2 wt/wt); 104% in the experiment with MARIMO (SRSF2 genotype: SRSF2 P95H/wt); 112% with MARIMO (SRSF2 genotype: SRSF2 wt/wt); 100% in the experiment on MOLM14 (SRSF2 genotype: SRSF2 P95H/wt); 105% in the experiment with MOLM14 (SRSF2 genotype: SRSF2 wt/wt). For the same molecule, the cell viability is 100% with OCI-AML2 (SRSF2 genotype: P95H/wt) and 99.6% in the experiment with OCI-AML2 (SRSF2 genotype: wt/wt).

For `CC(C)C(Br)C(=O)NC(N)=O` (stereo not given) [Bromisoval], the cell viability in the experiment with K562 (SRSF2 genotype: SRSF2 P95H/wt) is 99.8% and 99.2%; with K562 (SRSF2 genotype: SRSF2 wt/wt) it was 94.8%; in the experiment with MARIMO (SRSF2 genotype: SRSF2 P95H/wt), 95.8%; in the experiment with MARIMO (SRSF2 genotype: SRSF2 wt/wt), 108%; in the experiment on MOLM14 (SRSF2 genotype: SRSF2 P95H/wt), 92%; in the experiment on MOLM14 (SRSF2 genotype: SRSF2 wt/wt), 104%. Moreover, the cell viability was found to be 93.2% with OCI-AML2 (SRSF2 genotype: P95H/wt) and 95% in the experiment on OCI-AML2 (SRSF2 genotype: wt/wt).

As to `CN1C2CC(O)CC1C1OC12` (stereo not given) [Scopine], the cell viability was 100% and 97.1% with K562 (SRSF2 genotype: SRSF2 P95H/wt); 95.5% in the experiment with K562 (SRSF2 genotype: SRSF2 wt/wt); 101% in the experiment with MARIMO (SRSF2 genotype: SRSF2 P95H/wt); 103% in the experiment with MARIMO (SRSF2 genotype: SRSF2 wt/wt); 97% with MOLM14 (SRSF2 genotype: SRSF2 P95H/wt); 100% with MOLM14 (SRSF2 genotype: SRSF2 wt/wt). The cell viability in the experiment on OCI-AML2 (SRSF2 genotype: P95H/wt) was 93.6%; in the experiment with OCI-AML2 (SRSF2 genotype: wt/wt), 106%.

On to `CC(C)=CCCC(C)(O)C1CCC2(C)C1C(O)CC1C3(C)CCC(OC4OC(CO)C(O)C(O)C4O)C(C)(C)C3CCC12C` [(20R)Ginsenoside Rh2], for which the cell viability was 90.5% and 92.8% in the experiment on K562 (SRSF2 genotype: SRSF2 P95H/wt); 96% in the experiment on K562 (SRSF2 genotype: SRSF2 wt/wt); 101% in the experiment on MARIMO (SRSF2 genotype: SRSF2 P95H/wt); 102% in the experiment with MARIMO (SRSF2 genotype: SRSF2 wt/wt); 102% in the experiment with MOLM14 (SRSF2 genotype: SRSF2 P95H/wt); 96% in the experiment with MOLM14 (SRSF2 genotype: SRSF2 wt/wt). The cell viability in the experiment on OCI-AML2 (SRSF2 genotype: P95H/wt) was 98.5%; in the experiment on OCI-AML2 (SRSF2 genotype: wt/wt), 106%.

As to `Cc1sc2c(c1C)C(c1ccc(Cl)cc1)=N[C@@H](CC(=O)OC(C)(C)C)c1nnc(C)n1-2`, the cell viability was 53.8% and 59.9% with K562 (SRSF2 genotype: SRSF2 P95H/wt); 61.5% with K562 (SRSF2 genotype: SRSF2 wt/wt); 22.3% in the experiment on MARIMO (SRSF2 genotype: SRSF2 P95H/wt); 30.9% with MARIMO (SRSF2 genotype: SRSF2 wt/wt); 15.9% in the experiment with MOLM14 (SRSF2 genotype: SRSF2 P95H/wt); 11.6% in the experiment on MOLM14 (SRSF2 genotype: SRSF2 wt/wt). Besides, the cell viability amounted to 17.5% with OCI-AML2 (SRSF2 genotype: P95H/wt) and 30.2% in the experiment with OCI-AML2 (SRSF2 genotype: wt/wt).

On to `CC[C@@H]1CN2CC[C@@]3(C(=O)Nc4ccccc43)[C@@H]2C[C@@H]1/C(=C\OC)C(=O)OC` [Corynoxine], for which the cell viability with K562 (SRSF2 genotype: SRSF2 P95H/wt) is 95.5% and 98.3%; in the experiment with K562 (SRSF2 genotype: SRSF2 wt/wt), 97.9%; in the experiment on MARIMO (SRSF2 genotype: SRSF2 P95H/wt), 75.2%; in the experiment on MARIMO (SRSF2 genotype: SRSF2 wt/wt), 69.5%; with MOLM14 (SRSF2 genotype: SRSF2 P95H/wt), 77.1%; in the experiment with MOLM14 (SRSF2 genotype: SRSF2 wt/wt), 82.5%. In addition, the values for the cell viability in the experiment on OCI-AML2 (SRSF2 genotype: P95H/wt) and with OCI-AML2 (SRSF2 genotype: wt/wt) were 92.9% and 79.2%, respectively.

With `CC(C)=CCCC(C)(O)C1CCC2(C)C1C(O)CC1C3(C)CCC(O)C(C)(C)C3C(OC3OC(CO)C(O)C(O)C3O)CC12C` [20(S)-Ginsenoside Rh1], the cell viability in the experiment with K562 (SRSF2 genotype: SRSF2 P95H/wt) is 103% and 105%; with K562 (SRSF2 genotype: SRSF2 wt/wt), 101%; in the experiment with MARIMO (SRSF2 genotype: SRSF2 P95H/wt), 106%; with MARIMO (SRSF2 genotype: SRSF2 wt/wt), 110%; with MOLM14 (SRSF2 genotype: SRSF2 P95H/wt), 102%; in the experiment on MOLM14 (SRSF2 genotype: SRSF2 wt/wt) it was 106%. Besides, the cell viability in the experiment with OCI-AML2 (SRSF2 genotype: P95H/wt) turned out to be 107%; in the experiment with OCI-AML2 (SRSF2 genotype: wt/wt) it was 115%.

For the molecule `COc1ccc(C(CN(C)C)C2(O)CCCCC2)cc1` (stereo not given) [Venlafaxine HCl], the cell viability with K562 (SRSF2 genotype: SRSF2 P95H/wt) was 99.9%; in the experiment on K562 (SRSF2 genotype: SRSF2 wt/wt), 98.7%; in the experiment on MARIMO (SRSF2 genotype: SRSF2 P95H/wt), 95.8%; in the experiment on MARIMO (SRSF2 genotype: SRSF2 wt/wt), 99.7%; with MOLM14 (SRSF2 genotype: SRSF2 P95H/wt) it was 96.9%; in the experiment with MOLM14 (SRSF2 genotype: SRSF2 wt/wt), 98.6%. Moreover, the cell viability in the experiment on OCI-AML2 (SRSF2 genotype: P95H/wt) was 99.8%; in the experiment on OCI-AML2 (SRSF2 genotype: wt/wt) it was 107%.

Turning to `CC(=O)O[C@H]1C(=O)[C@@]2(C)[C@H]([C@H](OC(=O)c3ccccc3)[C@]3(O)C[C@H](O)C(C)=C1C3(C)C)[C@]1(OC(C)=O)CO[C@@H]1C[C@@H]2O`, the cell viability is 93.5% and 95% with K562 (SRSF2 genotype: SRSF2 P95H/wt); 102% in the experiment on K562 (SRSF2 genotype: SRSF2 wt/wt); 100% in the experiment with MARIMO (SRSF2 genotype: SRSF2 P95H/wt); 96.6% with MARIMO (SRSF2 genotype: SRSF2 wt/wt); 104% with MOLM14 (SRSF2 genotype: SRSF2 P95H/wt); 102% in the experiment with MOLM14 (SRSF2 genotype: SRSF2 wt/wt). The cell viability with OCI-AML2 (SRSF2 genotype: P95H/wt) stood at 104%; in the experiment on OCI-AML2 (SRSF2 genotype: wt/wt) it was 97.3%.

For orientation: cell viability means a read-out of living cells in per cent, often relative to untreated cells.

Values taken from the supplement of paper PMC10981050.
